# “And” between values parts separate entries of the source, which are not always exact repeats. Equal values may be shown once. In all, about 290,000 compounds went through this assay and about 2,000 (0.69%) were called active. For the sample, actives were picked, then their nearest neighbours and some compounds at random. Unmarked numbers belong to inactive results. Rule as the data show it: active = activity change below about -30%; inactive = the rest, inconclusive results apart.
# Assay: qHTS Assay for Inhibitors of Fructose-1,6-bisphosphate Aldolase from Giardia Lamblia: Coupling assay counterscreen
# Details: coupling enzyme system counterscreen, AmpLite Red fluorescence; at 58.2 µM (top of the series)
# Description: MLPCN Grant: MH085699-01 Assay Provider: Osnat Herzberg, University of Maryland NCGC Assay Overview: The objective of this project is to obtain compounds that inhibit Giardia lamblia growth. G. lamblia is a human pathogen which afflicts impoverished nations; it is the most common cause of outbreaks of diarrhea in the United States. During the course of our study of potential drug targets in Giardia, we have identified the Class II (Zn2+ functions in electrophilic catalysis) fructose-1,6-bisphosphate aldolase (FBPA) as an excellent candidate for drug targeting. FBPA is a key glycolytic pathway enzyme, essential for G. lamblia survival. The human FBPA belongs to the Class I aldolases, which have a different substrate binding site structure and a radically different catalytic mechanism (employing a lysine-Schiff base intermediate). Therefore, affinity-based or mechanism-based inhibitors of the Giardia FBPA are expected not to interfere with the catalytic function of the human FBPA. A glyceraldehyde-3-phosphate dehydrogenase/triose phosphate isomerase/NAD/arsenate coupled assay was adapted to the 1536-well HTP format for use in the primary screen. This was done by coupling it to a diaphorase/resazurin/resorufin reaction that can be monitored by fluorescence (excitation, 544 nm; emission, 590 nm). Compounds identified in this screen will be further evaluated by coupling the […]/triose phosphate isomerase/NADH assay to a phenazine methosulfate/tetranitroblue tetrazolium color reaction. False positives due to the dehydrogenases and diaphorase inhibition will be eliminated, and selectivity assay will triage inhibitors of mammalian triose phosphate isomerase and the Class I FBPA. G. lamblia FBPA inhibitors identified by the in vitro analyses will be examined for growth inhibition of Giardia trophozoites, and for cytotoxicity in human cells. This assay specifically addresses whether activity observed in the primary screen (AID 2451) is related to inhibition of the coupling assay used, as opposed to inhibition of aldolase. Actives in this assay are considered inconclusive for activity against aldolase.
# NCGC Assay Protocol: Step,Parameter,Value,Description 1,Coupling enzyme reagent,2 uL,glyceraldehyde-3-phosphate 2,Compound,23 nL,3.68 nM-57.5 uM final concentration 3,Time,10 min,RT Incubation 4,Substrate/detection Reagent,2 uL,Substrate + enzyme coupling system + AmpLite Red kit 5,Time,20 min,RT Incubation 6,Detector,525 nm/598 nm (Fluorescence),ViewLux Fluorescence Read (Read 1) Notes: 1,Medium-binding black solid-bottom Kalypsys plates. FRD or Kalypsys dispenser. 2,Compound Library (10 mM ,1:5 dilution). Pin-transferred for a [final] range of 3.68 nM-57.5 uM. 3,RT incubation 4,FRD or Kalypsys dispenser, 2 uL of reaction mixture. Bottle kept at 4C and covered in foil to protect from light. 5,RT incubation 6,ViewLux Protocol 1194; Excitation filter wheel A (525/20 Pol; BODIPY TMR FP), Emission filter wheel B (598/25 S; BODIPY TMR FP S). Keywords: Fructose-bisphosphate aldolase, FBPA , Giardia lamblia , Giardia, HTS, Inhibitors
# % is scaled to controls: 0 for no effect and ±100 for the full control effect.
row,Compound,"activity change, negative = inhibition"
1,O=S(=O)(Nc1ccc2cn[nH]c2c1)c1ccccc1,-8.07%
2,O=C(N/N=C/c1c[nH]c2ccccc12)c1ccccc1O,1.26%
3,CCC1Sc2ccc(S(=O)(=O)CCC(=O)NCc3cccs3)cc2NC1=O (configuration not stated),-3.89%
4,COc1cc(-c2c(-c3ccc4c(c3)OCO4)noc2C)ccc1F,4.94%
5,Cc1cc(C)c(C#N)c(N2CCC(C(N)=O)CC2)n1,0.379%
6,COC(=O)C/C=C/[C@@H](C)[C@H](NC(=O)OCC(Cl)(Cl)Cl)c1ccccc1,-1.95%
7,CN(C)c1ccc(NC(=O)CSc2n[nH]c(-c3ccco3)n2)cc1,0.0598%
8,CC(=O)Nc1ccc(OCC(=O)NCc2ccc(C)cc2)cc1,0.378%
9,COC(=O)C1=C(C)N(Cc2ccccc2)C2=C3C(=O)N(c4ccccc4)C(=O)C3[C@@](O)(C(=O)OC)C(=O)N2C1c1ccccc1 (some centres not stated),1.55% and 0.598%
10,CC(c1ccccn1)N(C)C(=O)c1ccc2nc(Cc3cccc(Cl)c3)oc2c1 (configuration not stated),1.38%
11,O=C(Nc1cccc([N+](=O)[O-])c1)N1CCc2ccccc2C1,-5.24%
12,Cc1ccc(C(=O)NCCN2CCOCC2)cc1C,3.18%
13,COc1ccc(OC)c(C(c2nnnn2C(C)(C)C)N2CCc3ccccc3C2)c1 (configuration not stated),-0.0178%
14,COc1ccc(C2Nc3ccccc3C(=O)N2c2ccc(F)cc2)cc1Cn1nnc2ccccc21 (configuration not stated),2.84%
15,COc1cccc(C(=O)Nc2nnc(S(=O)(=O)N3CCCCC3)s2)c1,-31.6% (active)
16,CCOC(=O)CSc1nccc(N(C)C)c1C#N,-0.791%
17,O=c1c2cc(Br)ccc2nc(-c2cccc(Cl)c2)n1O,-2.84%
18,CCOC(=O)C1=C(C(=O)OCC)C(C(=O)OCC)N(S(=O)(=O)C(F)(F)F)c2ccccc21 (configuration not stated),0.565%
19,NCCCNCCCCN(CCCN)/[N+]([O-])=N/O,1%
20,CCCCn1c(SCC(=O)N2CCOCC2)nc2c1c(=O)n(C)c(=O)n2C,-0.5%
21,Cc1c(C)c2ccc(OCC(=O)N3CCN(c4cccc(Cl)c4)CC3)cc2oc1=O,1.47%
22,COc1ccc(C=Nc2cccc3ncccc23)cc1,-34.4% (active)

row,Compound,"activity change, negative = inhibition"
1,O=S(=O)(Nc1cccc(Oc2ccc(Cl)cc2)n1)c1ccc(F)cc1,3.65%
2,Nc1nc2c(nc(Cl)n2C2OC(CO)C(O)C2O)c(=O)[nH]1 (configuration not stated),1.07%
3,CCCCCCCCCc1ccc(OCCOCCOCCOCCOCCOCCOCCOCCOCCO)cc1,0.692%
4,COc1ccc(C(=O)NC2=NCCS2)c(OC)c1,0.219%
5,Cc1nc(Nc2ccccc2F)c2nnn(Cc3ccccc3Cl)c2n1,1.81%
6,O=C1CN(Cc2ccccc2)S(=O)(=O)c2ccccc21,13.2%
7,O=C(Nc1ccc2nccnc2c1)c1ccco1,-1.38%
8,Cc1ccc(S(=O)(=O)c2c(N)n(C)c3nc4ccccc4nc23)cc1,-4.65%
9,c1coc(-c2nc3nc4ccccc4n3nc2-c2ccco2)c1,-45.8% (active)
10,O=C(Nc1nnc(-c2ccccc2F)s1)c1ccccc1F,-1.59%
11,Cc1ccc(Cn2c(C)c3cnn(CC(=O)NCc4ccccn4)c(=O)c3c2C)cc1,0.293%
12,CN1C(=O)c2cccc3c(N)ccc(c23)C1=O,0.398%
13,O=C(CSc1cccc[n+]1[O-])c1ccc(-c2ccccc2)cc1,-0.455%
14,CC1(C)Cc2ccccc2-c2[nH]c(=S)[nH]c(=O)c21,2.14%
15,Cn1c(-c2ccco2)nc2cc3ccccc3cc21,-10.1%
16,COc1ccc(CC(=O)N/N=C/c2cc([N+](=O)[O-])cc(Br)c2O)cc1,8.72%
17,COCCN1C=C2C(=O)C(C)(OC(=O)C3CCCC3)C(=O)C=C2C=C1c1ccsc1 (configuration not stated),-33.6% (active) and -32.5% (active)
18,COc1ccc(CNC(=O)Cc2ccc(-c3ccccc3)cc2)cc1OC,0.562%
19,Cc1cc(C)cc(NC(=O)N2CCCCCCC2)c1,1.15%
20,CC(=O)c1c(-c2ccccc2)c2ccccc2[nH]c1=O,7.44%
21,COc1ccc(CC(=O)Nc2c(C(N)=O)oc3ccccc23)cc1,2.14%
22,CCOc1ccc(C(c2c(C)[nH][nH]c2=O)c2c(C)[nH][nH]c2=O)cc1OCC,-13.2%

row,Compound,"activity change, negative = inhibition"
1,O=C1C(c2ccccn2)=[N+]([O-])c2ccccc21,-40.5% (active)
2,Cn1cc(-c2nc3cnc(N4CCNCC4)nc3n(CCc3ccccc3)c2=O)c2ccccc21,-0.191%
3,COc1ccc(OCC(=O)Nc2ccc(NC(=O)c3ccco3)c(C)c2)cc1,-0.451%
4,Cc1onc(-c2ccccc2Cl)c1C(=O)OCC(=O)c1ccccc1,-1.67%
5,CC1(OC(=O)CCc2ccccc2)C(=O)C=C2C=C(c3ccc(C#N)cc3)N(CCc3ccccn3)C=C2C1=O (configuration not stated),-28.3% and -0.189%
6,C=C1CCN(Cc2ccc(OC)cc2)S(=O)(=O)c2ccccc21,-9.95%
7,COc1ccc(Br)cc1C1C2C=CCC(C)C2C(=O)N1Cc1ccccc1 (configuration not stated),4.05%
8,COc1ccccc1C1C(C(N)=O)=C(C)Nc2nc(CCCO)nn21 (configuration not stated),1.82%
9,COc1cccc(C(=O)CC(=O)C(=O)Nc2ccc([N+](=O)[O-])cc2C)c1,-0.191%
10,CCC(=O)Nc1ccc2nn(-c3ccc(F)cc3)nc2c1,0.799%
11,O=c1c(O)c(Br)ccc2c(Br)c(O)c(O)c(O)c12,-45.3% (active)
12,CCOc1ccc2[nH]c(=O)c(C(c3nnnn3CCOC)N3CCOCC3)cc2c1 (configuration not stated),-2.27%
13,C[n+]1ccc(/C=C/c2c[nH]c3ccccc23)cc1,-48.5% (active)
14,CC(=O)Nn1cc2c(=O)n(C)c(=O)n(C)c2c1,-0.0563%
15,COc1cccc(-n2cc3c(c2-c2ccccc2)c(=O)n(C)c(=O)n3C)c1,-16.5%
16,O=C(O)CCC(=O)NCc1ccc2[nH]c3c(c2c1)CCCC3,-41.3% (active)
17,COc1ccc(-c2c3c(=O)n(C)c(=O)n(C)c3cn2NC(C)=O)cc1,-2.71%
18,CCOCCCNC(=O)c1cn(CC(C)C)c(=O)c2c1c1ccccc1n2C,1.3%
19,Cc1ccc(OCC(=O)Nc2ccccc2Sc2ccc(Cl)cc2)c([N+](=O)[O-])n1,-30.3% (active)
20,O=C(NCc1ccccn1)c1ccc2nc(-c3ccco3)c(-c3ccco3)nc2c1,-38.7% (active)
21,COc1ccc2[nH]cc(CCNc3ncnc4ccc(-c5ccccc5CN(C)C)cc34)c2c1,-1.31%
22,C=C(C(C)=O)C(O)c1cccs1 (configuration not stated),2.11%

row,Compound,"activity change, negative = inhibition"
1,O=C1Nc2ccc([N+](=O)[O-])cc2C1=Nc1cccc(CO)c1,-33% (active)
2,Clc1ccccc1CSc1nnc(-c2ccco2)c(-c2ccco2)n1,-6.43%
3,CN(C)C(=O)CSc1n[nH]c(-c2ccco2)n1,-32.9% (active)
4,CC(C)(C)c1ccc(SCCc2ccncc2)cc1,1.38%
5,C=C[C@](C)(O)CCC1C(=C)CCC2[C@@](C)(CO)CCC[C@@]12C (some centres not stated),1.09%
6,NS(=O)(=O)c1cccc(NC(=O)CC23CC4CC(CC(Br)(C4)C2)C3)c1,-0.295%
7,CCOC(=O)C1=C(c2ccc(OC)cc2)C(=O)c2ccccc2C1=O,-63.5% (active)
8,COc1ccc(/C=N/Nc2nc3ccccc3c(=O)[nH]2)cc1,0.889%
9,Cc1ccccc1NC(=O)N1CCCC1C(=O)NCc1ccccc1 (configuration not stated),2.24%
10,COc1cc(Cl)c(C)cc1NC(=O)CN1CCCCCC1,0.688%
11,Oc1ccc2ccccc2c1C=Nc1ccccc1,-34.9% (active)
12,O=C1C[C@@H](c2ccc3ccccc3c2)N1S(=O)(=O)c1ccccc1[N+](=O)[O-],11.1%
13,O=c1ccc2cc(S(=O)(=O)Nc3ccccc3F)ccc2o1,2.93%
14,CCOC(=O)c1c(C)[nH]c2c1-c1ccccc1C(=O)C2=O,-46.9% (active)
15,CCCc1c(C(=O)Nc2ccc(F)cc2)cnn1-c1ccccc1,-6.8%
16,CCCCN=C1C([N+](=O)[O-])=CC=C2C1=NC1(CCCCC1)N2O,-41.7% (active)
17,Cc1ccc(C2C3=C(Nc4[nH]n(-c5ccccc5)c(=O)c42)c2ccccc2C3=O)cc1 (configuration not stated),-44% (active)
18,Cc1nn(C)cc1/C=C1\CCC/C(=C\c2cn(C)nc2C)C1=O,-3.28%
19,O=C(N/N=C/c1cccc(OC(=O)c2ccc([N+](=O)[O-])cc2)c1)c1cccnc1,0.693%
20,Cc1oc2c(c1C(=O)N1CCOCC1)C(=O)c1ccccc1C2=O,-40.8% (active)
21,COc1ccc(N=C(C)c2sc3ccccc3c2O)cc1,-5.39%

# — PubChem BioAssay AID2472 (National Center for Advancing Translational Sciences (NCATS), 2010)
